Compound activity deposited in PubChem BioAssay by National Center for Advancing Translational Sciences (NCATS).
Shown are actives, neighbours in structure and some others; about 7.9% of the full set was active somewhere.
HCV inhibitor = HCV inhibition; Potency, µM (doses to about 41.8 µM), without a hit: at the highest dose activity change, negative = inhibition, actives largely listed as inhibitors; Huh7.5.1 HCVcc-Cre infection, luciferase reporter, 44 h; hit rate 3.4% among 340,000; AID 651820; active = well fitted inhibition curve with a large enough effect; inconclusive = small, poorly fitted or top-dose-only effect, or another doubt; inactive = no such curve, though single readings can be large or run the other way; also: potency is read from the fitted curve at half-maximal effect
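Whole-lifecycle infectious HCVcc-Cre system; cells 1,000/well, compound then virus (~0.5 moi) added 4 h after plating, 44 h culture. Luciferase read 15 sec following 15 min substrate incubation, room temp.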
HCMV inh = inhibitors of human cytomegalovirus | HFF cells, HCMV-luciferase reporter, 72 h; stronger effect = lower value | activity change, negative = inhibition, % at 57.5 µM | hit rate 4.5% among 410,000; in the data active = activity change below about -60%; inconclusive = no clear call, values can overlap the other calls; inactive = above about -39%
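Screen run at 2 compound doses on HFFs infected with reporter HCMV, MOI 1 PFU/cell. Luciferase activity from cell lysates at 72 h post infection gave inhibition relative to buffer-only and Salinomycin wells.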
FMDV inh = foot and mouth disease virus antiviral activity; FMDV antiviral cell-based qHTS; Potency, µM (top dose mostly 57.9 µM), without a hit: at the highest dose activity change, negative = inhibition, usual class: inhibitors; hit rate 1.2% among 410,000; calls by dose curve; tested in HEK293T cells; also: read-out not given here; potency is read from the fitted curve at half-maximal effect; nearly all actives have a fitted effect of over 45% in size
Lassa entry inh = Lassa virus entry inhibition; AID 540256; hit rate 1.2% among 300,000; Lassa virus pseudotype entry inhibition, cell reporter; Potency, µM (top dose mostly 37.9 µM), for inactives: top-dose activity change, negative = inhibition, usual class: inhibitors; calls by dose curve; tested in HEK293 cells; also: potency is read from the fitted curve at half-maximal effect; nearly all actives have a fitted effect of over 50% in size
MARV entry inh = blocks Marburg virus binding to or entry into cells | AID 540276 | hit rate 1.8% among 300,000 | Potency, µM (top dose mostly 37.8 µM), inactives show at the top dose activity change, negative = inhibition, actives largely listed as inhibitors | Marburg virus pseudotyped entry inhibition, cell reporter; calls by dose curve; tested in HEK293 cells; also: potency is read from the fitted curve at half-maximal effect
Starred values were filed as active, the others as inactive; ? = inconclusive; nt = no result given; [ ] = another dose, or the depositor's remark. % is scaled to controls: 0 for no effect and ±100 for the full control effect.

SMILES	HCV inhibitor	HCMV inh	FMDV inh	Lassa entry inh	MARV entry inh
COc1ccc(CCNC(=O)c2cc(-c3ccccc3)c(N3CCOCC3)s2)c(OC)c1OC	10µM*	-30	-25%	nt	nt
CCN(CC)CCCN(C(=O)c1cccs1)c1nc(-c2ccc(OC)cc2)cs1	11µM*	nt	-14%	?	?
O=C(COC(=O)c1ccc2c(c1)C(=O)N(c1cccc3ncccc13)C2=O)c1ccc(Cl)cc1	1%	-89*	?	?	?
O=C1NN(c2ccccc2)C(=O)/C1=C\c1cccn1-c1ccc(Cl)c([N+](=O)[O-])c1	1%	22	?	?	11µM*
O=C(NCCN1CCCCC1)c1ccc(Cn2c(SCc3cccc(F)c3)nc3cccnc32)cc1	nt	?	-10%	nt	4.5µM*
CCN(CC)c1ccc(/C=C(\C#N)C(N)=O)cc1	4%	16	38%	?	?
O=C(Nc1ccn(Cc2ccccc2F)n1)c1ccc(COc2cc(Cl)ccc2Cl)o1	?	-20	?	?	?
COc1ccc(C2=Nn3c(nnc3-c3ccccc3F)SC2)cc1OC1CCOC1 (stereo not given)	nt	127	-14%	nt	nt
COC(=O)c1ccc(NC(=S)NCCC2=CCCCC2)cc1	-14%	0	nt	10%	5%
CC(O)(c1ccccc1)c1nc(/C=C/c2ccccc2)cs1 (stereo not given)	nt	-8	-5%	nt	nt
CCN(CC)CCOC(=O)c1ccc(N/C=C(/C#N)c2nc(-c3cc4ccccc4oc3=O)cs2)cc1	3%	-2	8%	?	5%[46.1 µM]
CC(C)(C)C(=O)Nc1ccc(-c2nc3ccccc3c(=O)o2)cc1	12%	-64*	4.5µM*	?	?
CCCCC(=O)N1CCN(c2nc3ccc(Cl)cc3s2)CC1	7.9µM*	?	3%	-7%[46.1 µM]	?
CCOC(=O)[C@]12Cc3cc(Cl)ccc3[C@H]1N(C1CCCCC1)C(=O)c1cc(OC)ccc12	nt	-104*	2.2µM*	nt	nt
CCCn1c(SCc2nc3ccccc3s2)n[nH]c1=O	-1%	255	55%	-27%	25%[46.1 µM]
O=C1NC(=O)C(=Cc2ccc(-c3ccc(Cl)cc3)o2)C(=O)N1	9%	nt	32µM*	nt	nt
Cc1ccc(S(=O)(=O)NCCOCCNS(=O)(=O)c2ccc(C)cc2)cc1	-6%	-12	6%	1%	1%
CC(C)C(c1nnnn1Cc1ccc(F)cc1)N1CCN(Cc2ccc3c(c2)OCO3)CC1 (stereo not given)	?	-5	?	?	13µM*
CN1CCN(Cc2c(O)ccc3cc(-c4ccc(Cl)cc4)c(=O)oc23)CC1	nt	-18	11%	27%[46.1 µM]	nt
CC(C)NC[C@H](O)COc1cccc2ccccc12	?	34	-21%	1%	15µM*
O=C(Nc1ccncc1)Nc1ccncc1	9%	-18	-3%	11%	0%[46.1 µM]
CCCc1c(C(=O)N/N=C(\CC)c2ccccc2)nnn1-c1nonc1N	nt	-63*	-16%	nt	nt
CSc1nc(C(=O)N2CCc3c(cnc(C)c3CNC(=O)c3ccc4c(c3)OCO4)C2)cs1	nt	nt	0%	nt	nt
COC(=O)c1cc2sc(C)cc2n1Cc1cccc(OC)c1	nt	7	-7%	nt	?
CC(=O)c1ccc(NC(=O)CSc2nc(C3CCCC3)nc3c2c(=O)n(C)c(=O)n3C)cc1	nt	2	?	2%[46.1 µM]	nt
SMILES	HCV inhibitor	HCMV inh	FMDV inh	Lassa entry inh	MARV entry inh
CC(C)c1ccc(NC2CCCN(C(=O)c3cccnc3)C2)cc1 (stereo not given)	-15%	-23	?	-11%[46.1 µM]	6%[46.1 µM]
CC(=O)NC12CC3CC(C1)CC(C(=O)Nc1cccc(S(=O)(=O)N4CCCCCC4)c1)(C3)C2	-30%	-7	-26%	-14%	?
CCN1C(=O)[C@H]2[C@@H](c3ccc(OC)cc3)N[C@]3(CCCN(CCC(C)C)C3=O)[C@H]2C1=O	nt	-2	-16%	nt	nt
C=CCN1C(=O)c2ccc(C(=O)N(CC)CC(=O)Nc3c(F)cccc3F)cc2C1=O	10%	7	-4%	3%[46.1 µM]	?
CC1CCN(C(=O)Cn2cc(SCC(=O)NCc3ccc(F)cc3)c3ccccc32)CC1	nt	?	-7%	1%[46.1 µM]	nt
CC1CCc2c(nc3sc4c(c3c2N)CCCC4)C1 (stereo not given)	11µM*	?	-8%	-27%[46.1 µM]	11µM*
CCC1(C)Cc2c(sc3nc(SC)nc(NCCN(C)C)c23)CO1 (stereo not given)	?	-108*	-14%	-11%	?
N#CCC(=O)Nc1ccc(C(=O)OCC(=O)N(C2CCCCC2)C2CCCCC2)cc1	-19%	-28	-29%	?	-20%[46.1 µM]
Cc1cc(C)c2[nH]c3nc(SCC(=O)O)nnc3c2c1	5%	4	11%	nt	nt
COC(=O)c1ccccc1NC(=O)c1cc2nc(-c3ccc(OC)cc3)cc(C(F)(F)F)n2n1	nt	-8	-4%	27%[46.1 µM]	7%[46.1 µM]
COc1ccccc1NS(=O)(=O)c1cc(NC(=O)c2ccc(Cl)nc2)ccc1Cl	7.1µM*	-98*	10µM*	?	8.9µM*
O=C(O)C1CCCN1c1nc(-c2ccc(Cl)c(Cl)c2)cc(C(F)(F)F)n1 (stereo not given)	?	0	-26%	?	0.5µM*
CC1CC(NC2=NCCS2)CC(C)(C)C1 (stereo not given)	-13%	-66*	-23%	-9%	?
O=C(C/C=N\OCc1ccc(Cl)cc1Cl)Nc1ccccc1	1%	-21	-9%	10%[46.1 µM]	-23%[46.1 µM]
CCn1cc(C(=O)NC2CCCCCC2)c(=O)c2ccc(C)nc21	19%	-27	2%	nt	nt
CCOC(=O)C1=C(c2ccccc2)NC(SCC(=O)Nc2ccccc2C)=C(C#N)C1c1ccco1 (stereo not given)	?	-31	-27%	?	23µM*
CSc1nc(SCCN(C)C)c2c3c(sc2n1)COC(C)(C)C3	?	7	-6%	?	?
CCCOC(=O)c1ccc(-[n+]2c(-c3ccccc3)cc(-c3ccccc3)cc2-c2ccccc2)cc1	?	-98*	14µM*	nt	nt
c1ccc(-c2cnn3c(-c4ccccc4)c(-c4ccccc4)nc3n2)cc1	?	36	-25%	6%	2%
COc1ccc(Cl)cc1-c1n[nH]c(=S)n1C1CCCCC1	19%	-31	-13%	11%	?
COc1ccccc1CC(=O)Nc1ccc([N+](=O)[O-])cc1O	?	?	?	6.3µM*	?
NC(=NCc1ccc(Cl)cc1Cl)NC(=O)c1nc(Cl)c(N)nc1N	nt	nt	-20%	nt	nt
COCc1cc(C)nc2sc3c(=O)n(-c4cc(C)ccc4C)nnc3c12	nt	45	6%	0%[46.1 µM]	6%[46.1 µM]
C[C@H](NC(=O)c1nc[nH]c1C(=O)NCCCCCNC(=O)OC(C)(C)C)c1ccccc1	?	-36	40µM*	nt	nt
